Assay outcomes: PubChem BioAssay, several laboratories
SENP7 inh: inhibitors of human SENP7 protease. 330,000 compounds, 1.5% hits. Q9BQF6. recombinant SENP7, Z-RLRGG-aminoluciferin luminescence, 40 min. AID 434973. inhibition, % at 5 µM;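 active = inhibition above about 50% at the single test dose, limit read from the data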
Target sequence (Q9BQF6 706-1050 limits assumed): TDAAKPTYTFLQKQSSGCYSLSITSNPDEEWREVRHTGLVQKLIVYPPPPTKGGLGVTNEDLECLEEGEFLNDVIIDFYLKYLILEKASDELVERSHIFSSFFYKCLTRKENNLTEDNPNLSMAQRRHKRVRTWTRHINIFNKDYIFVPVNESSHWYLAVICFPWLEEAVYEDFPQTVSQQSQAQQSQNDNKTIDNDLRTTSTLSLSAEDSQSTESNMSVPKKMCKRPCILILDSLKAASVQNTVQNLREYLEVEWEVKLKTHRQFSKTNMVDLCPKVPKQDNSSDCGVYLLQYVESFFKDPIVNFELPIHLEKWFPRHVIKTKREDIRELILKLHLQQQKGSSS
SENP8 block-1: blocks human SENP8 cleavage of Nedd8 substrate. Q96LD8. recombinant SENP8, Nedd8 substrate fluorescence. inhibition, % at 20 µM. 360,000 compounds, 0.64% hits. AID 602440; in the data active = inhibition mostly above about 40%, no sharp cut-off; inactive = mostly below about 27%
Platelet DG rel: platelet dense granule release activity; inhibition, %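 (compounds screened at 7.5 µM in platelet-rich plasma)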; human platelet-rich plasma, SFLLRN dense granule ATP release, luminescence; 300,000 compounds, 0.22% hits;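 active = mean replicate score, as percent of positive control, at or above 50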
SENP8 block-2: blocks the human protease SENP8; Q96LD8; purified SENP8, Z-RLRGG-aminoluciferin cleavage, luminescence; inhibition, % at 10 µM; 330,000 compounds, 1.2% hits; in the data active = inhibition above about 50%
SENP6 block: SENP6 protease inhibition; inhibition, % at 10 µM; Q9GZR1; AID 2599; 330,000 compounds, 1.8% hits; Recombinant SENP6 catalytic domain, aminoluciferin luminescence;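 active = inhibition above about 50% at the single tested dose, limit read from the data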
SENP8 confirm: human SENP8 inhibition, confirmed | shares compounds with SENP7 inh | Recombinant SENP8, Z-RLRGG-aminoluciferin luminescence, 60 min | 6,200 compounds, 40% hits | inhibition, % at 12.5 µM | AID 488912;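 active = mean inhibition across replicates above about 50%, limit read from the data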
SENP6 confirm: confirmation of human SENP6 protease inhibitors; shares compounds with SENP7 inh; recombinant SENP6, Z-RLRGG-aminoluciferin luminescence; inhibition, % at 12.5 µM; 6,200 compounds, 58% hits
SENP7 conf: human SENP7 inhibition, confirmed | recombinant SENP7, Z-RLRGG-aminoluciferin luminescence, 40 min | 6,200 compounds, 69% hits | inhibition, % at 12.5 µM | shares compounds with SENP7 inh
Casp3 SENP sel: inhibits human caspase-3 in SENP selectivity test; purified caspase-3, Z-DEVD-aminoluciferin luminescence, 60 min; 6,200 compounds, 60% hits; inhibition, % at 12.5 µM; shares compounds with SENP7 inh;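 active = mean inhibition above about 50%, limit read from the data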
Target sequence (P42574 28-227 limits assumed): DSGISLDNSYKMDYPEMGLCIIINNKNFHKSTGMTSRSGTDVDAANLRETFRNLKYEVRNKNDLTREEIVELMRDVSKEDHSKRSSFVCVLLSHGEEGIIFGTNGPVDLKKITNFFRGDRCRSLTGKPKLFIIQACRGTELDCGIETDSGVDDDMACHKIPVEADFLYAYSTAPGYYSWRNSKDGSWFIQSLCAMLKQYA
SENP luc ctr: interferes with luciferase luminescence in SENP counter-screen | shares compounds with SENP7 inh | Pre-incubated SENP8/Z-RLRGG-aminoluciferin, luciferase luminescence interference | inhibition, % at 12.5 µM | 6,200 compounds, 39% hits | AID 488919;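 active = mean inhibition above about 50% when retested at one dose, limit read from the data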
Large screens that a line does not name were inactive (follow-up assays come after a bar, where shown). This is a sample that favours compounds with a hit; in the whole collection about 2.4% have one here.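 Rule for the calls, unless noted: active = mean inhibition above about 50% in the one-dose retest (limit read from the data); inactive = the rest.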

N#CCSc1nc2ccccc2o1	none
Cc1ccc(Cc2c(-c3ccco3)nc3c4ccccc4ccn23)cc1	none (no result: SENP7 inh, Platelet DG rel, SENP8 block-2, SENP6 block)
C/C(=N\NC(=O)c1ccco1)c1ccc(-c2ccccc2)cc1	SENP7 inh 85, SENP8 block-2 55, SENP6 block 67 | SENP8 confirm inactive | SENP6 confirm inactive | SENP7 conf inactive | Casp3 SENP sel inactive | SENP luc ctr inactive
O=C(Nc1cccs1)Nc1ccccc1Br	SENP6 block 50.1 | SENP8 confirm inactive | SENP6 confirm inactive | SENP7 conf 74.8 | Casp3 SENP sel inactive | SENP luc ctr inactive
O=C1C(Cl)=C(N2CCCCC2)C(=O)C(Cl)=C1c1cnc(N2CCCCC2)s1	none
COc1cccc(NC(=O)Nc2ccccc2C(N)=O)c1	SENP7 inh 82.0, SENP8 block-2 60.9, SENP6 block 73.9 | SENP8 confirm 70.3 | SENP6 confirm 67.9 | SENP7 conf 90.1 | Casp3 SENP sel 85.4 | SENP luc ctr 76.8
COc1ccc(-c2cc(=O)c3cc(OC)ccc3o2)cc1	SENP7 inh 98, SENP8 block-2 88, SENP6 block 92 | SENP8 confirm inactive | SENP6 confirm inactive | SENP7 conf inactive | Casp3 SENP sel inactive | SENP luc ctr inactive
Nn1c(SCC(=O)Nc2ccc(OC(F)F)cc2)nnc(Cc2ccccc2)c1=O	none
CCCC(=O)Nc1cc(OC)c(OC)cc1C(=O)O	none
Cc1ccc(C(=O)O/N=C(\N)Cc2ccc([N+](=O)[O-])cc2)c(Cl)c1	none
O=C(O)c1cccc(NC(=O)c2ccc3c(c2)C(=O)N(CC2CCCO2)C3=O)c1 (configuration not stated)	SENP7 inh 71.2, SENP8 block-2 50.0, SENP6 block 82.9 | SENP8 confirm 87.4 | SENP6 confirm 85.4 | SENP7 conf 98.6 | Casp3 SENP sel 74.1 | SENP luc ctr 78.5
C/C(=N\NC(=O)c1cc2c(s1)CCC(C)C2)c1ccncc1 (configuration not stated)	none
CC[C@](C)(O)c1cc2ccccc2c(=O)o1	none (no result: Platelet DG rel)
CCCCN(C=O)c1c(CC)nc2c(OCCOc3ccc(F)cc3)cccn12	none (no result: SENP7 inh, Platelet DG rel, SENP8 block-2, SENP6 block)
CN(C)c1ccc(CNC(=O)CCNS(=O)(=O)c2cc(Br)cnc2N)cc1	none
C(/C=C/c1ccccn1)=C\c1ccccc1	SENP7 inh 88.1, SENP8 block-2 80.3, SENP6 block 87.4 | SENP8 confirm inactive | SENP6 confirm 65.6 | SENP7 conf 90.5 | Casp3 SENP sel 66.4 | SENP luc ctr 52.5
CCCCCCSC1=C(C#N)C(=O)NC2(CCCCC2)S1	SENP8 block-2 59 | SENP8 confirm inactive | SENP6 confirm 87 | SENP7 conf 94 | Casp3 SENP sel inactive | SENP luc ctr 88
Cc1cccc(C(=O)NNC(=O)Nc2ccccc2)c1	none
O=C(O)Cc1sc(Nc2cccc3ccccc23)nc1-c1ccc(Cl)cc1	none
CC(=O)Nc1ccc(NC(=O)CC2Nc3cccc4cccc(c34)NC2=O)cc1 (configuration not stated)	SENP7 inh 74.6, SENP8 block-2 75.0, SENP6 block 93.5 | SENP8 confirm inactive | SENP6 confirm inactive | SENP7 conf inactive | Casp3 SENP sel inactive | SENP luc ctr inactive
Oc1ccc(C[C@H]2CNC(=S)N2C[C@H]2CCCN2C[C@H](Cc2ccccc2)N2C[C@H](Cc3ccccc3)N(CC3CCCCC3)C2=S)cc1	none (no result: SENP7 inh, Platelet DG rel, SENP8 block-2, SENP6 block)
O=C(CNC(=O)c1ccccc1Cl)N/N=C/c1ccc2c(c1)OCO2	none
S=c1nc(-c2ccccc2)oc2c1CCCC2	SENP7 inh 88, SENP8 block-2 75, SENP6 block 92 | SENP8 confirm inactive | SENP6 confirm inactive | SENP7 conf 63 | Casp3 SENP sel inactive | SENP luc ctr 54
COc1ccc(/C=C(\C#N)C(=O)c2cccn2C)cc1	SENP7 inh 78.2, SENP8 block-2 69.1, SENP6 block 78.9 | SENP8 confirm 87.3 | SENP6 confirm 87.3 | SENP7 conf 94.0 | Casp3 SENP sel 72.4 | SENP luc ctr 82.4
CC1(C)NC(=O)N(CCC(=O)Nc2cc(C(F)(F)F)ccc2Cl)C1=O	none (no result: Platelet DG rel)
COc1ccc(C(=O)O/N=C(\N)c2ccc(Cl)cc2)cc1	SENP7 inh 68.4, SENP6 block 57.8 | SENP8 confirm inactive | SENP6 confirm inactive | SENP7 conf 84.2 | Casp3 SENP sel 72.5 | SENP luc ctr inactive
COc1cccc(-c2nc(N3CCN(C)CC3)c3ccccc3n2)c1O	none
CCCC1=NN(c2ccc([N+](=O)[O-])cc2)C(=O)/C1=C\N(C)C	SENP7 inh 96, SENP8 block-1 52, SENP8 block-2 95, SENP6 block 95 | SENP8 confirm 97 | SENP6 confirm 97 | SENP7 conf 102 | Casp3 SENP sel 97 | SENP luc ctr 97
COc1ccc(OC)c2c1C(=O)c1ccccc1C2=O	none (no result: SENP8 block-1)
COc1ccc(CNC(=O)CCC(=O)Nc2ccc(Cl)cc2)cc1	none
O=C(C1CCCCC1)N1C[C@H](O)[C@@H](n2cc(C3CC3)nn2)C[C@@H]1c1ccccc1	none (no result: SENP7 inh, Platelet DG rel, SENP8 block-2, SENP6 block)
Cc1cc(NCc2ccccn2)ccc1Br	SENP7 inh 53.4 | SENP8 confirm inactive | SENP6 confirm inactive | SENP7 conf 69.4 | Casp3 SENP sel inactive | SENP luc ctr 51.6
Cc1nn2cnnc2c(C)c1Cc1ccc(Cl)cc1	none
C(=N\Nc1ccccc1)/c1nc2ccccc2s1	SENP7 inh 75, SENP8 block-2 58 | SENP8 confirm inactive | SENP6 confirm inactive | SENP7 conf 82 | Casp3 SENP sel inactive | SENP luc ctr inactive
CCO/N=C(\N)c1[nH]ncc1Br	none
Cc1occc1C(=O)O/N=C(\N)c1ccccc1	SENP7 inh 93, Platelet DG rel 72, SENP8 block-2 91, SENP6 block 94 | SENP8 confirm 94 | SENP6 confirm 95 | SENP7 conf 102 | Casp3 SENP sel 98 | SENP luc ctr 94
CC1(C)[C@H]2CC=C(CN3CCC(N4CCC(C(=O)N5CCCC5)CC4)CC3)[C@@H]1C2	none
CCN(CC)c1ccc(/C=N/NC(=O)c2ccco2)cc1	none (no result: SENP7 inh, SENP8 block-2, SENP6 block)
O=C(Nc1ccc(OC(=O)c2cccs2)cc1)c1ccco1	SENP7 inh 82.5, SENP8 block-2 67.4, SENP6 block 86.5 | SENP8 confirm 72.1 | SENP6 confirm 71.7 | SENP7 conf 94.3 | Casp3 SENP sel 77.3 | SENP luc ctr inactive
O=C(CCC1CCCN(C(=O)c2ccccc2Cl)C1)N1CCN(c2ccccn2)CC1 (configuration not stated)	none
N/C(=N\OC(=O)Nc1ccc(Cl)cc1)c1ncc(C(F)(F)F)cc1Cl	none
